EPAC1 agonist – activates human EPAC1 exchange factor. 360,000 tested, 0.073% active. AID 720707. Potency, µM (series often up to 154 µM), inactives show at the top dose activation, usual class: activators. EPAC1 agonist qHTS, biochemical assay; response scale: 100% = response to 6.5 mM cAMP. O95398; note: nearly all actives have a fitted effect of over 60% in size
Target sequence (O95398 whole entry, looked up): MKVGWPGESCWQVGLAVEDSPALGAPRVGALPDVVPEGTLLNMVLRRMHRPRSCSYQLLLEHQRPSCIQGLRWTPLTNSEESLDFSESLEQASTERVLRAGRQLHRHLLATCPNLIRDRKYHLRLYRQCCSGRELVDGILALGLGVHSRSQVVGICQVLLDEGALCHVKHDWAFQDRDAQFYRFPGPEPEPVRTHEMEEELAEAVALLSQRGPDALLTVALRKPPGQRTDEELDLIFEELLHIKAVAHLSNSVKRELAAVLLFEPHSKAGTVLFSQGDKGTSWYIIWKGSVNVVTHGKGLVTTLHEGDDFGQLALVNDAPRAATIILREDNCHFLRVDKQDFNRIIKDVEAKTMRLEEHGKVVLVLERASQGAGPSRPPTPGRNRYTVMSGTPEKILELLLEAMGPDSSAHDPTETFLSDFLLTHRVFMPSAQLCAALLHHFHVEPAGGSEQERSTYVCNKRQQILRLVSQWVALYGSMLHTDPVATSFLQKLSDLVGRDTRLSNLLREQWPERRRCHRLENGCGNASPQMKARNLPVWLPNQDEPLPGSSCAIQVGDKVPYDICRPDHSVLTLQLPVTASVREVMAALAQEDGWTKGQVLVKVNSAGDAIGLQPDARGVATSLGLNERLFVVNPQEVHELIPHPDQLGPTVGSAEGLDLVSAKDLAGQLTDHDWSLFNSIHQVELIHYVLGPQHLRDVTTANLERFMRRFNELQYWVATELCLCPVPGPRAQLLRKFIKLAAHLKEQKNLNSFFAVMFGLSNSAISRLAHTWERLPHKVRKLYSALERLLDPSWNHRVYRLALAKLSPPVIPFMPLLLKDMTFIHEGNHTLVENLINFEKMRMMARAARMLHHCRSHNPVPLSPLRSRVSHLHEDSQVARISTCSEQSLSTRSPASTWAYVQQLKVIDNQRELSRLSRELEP
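Nucleotide exchange by EPAC1 (100 nM) on Rap1B–BODIPY-GDP (250 nM) in the presence of 50 uM GDP is tracked fluorescently at 480/540 nm over 30 min. Signals are normalized to a 6.5 mM cAMP control.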
EPAC1 antag – blocks human EPAC1 exchange factor. EPAC1 GEF assay, Rap1b-BODIPY-GDP exchange fluorescence. Potency, µM (doses to about 115 µM), without a hit: top-dose activity change, negative = inhibition, actives largely listed as inhibitors. 360,000 tested, 0.14% active;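 note: plate controls were vehicle for no effect and positive control for full effect; nearly all actives have a fitted effect of over 50% in size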
EPAC2 antagonist – antagonists of human EPAC2 | Q8WZA2 | EPAC2 GEF exchange of Rap1B-BODIPY-GDP, fluorescence | Potency, µM (titrated, usually from 114 µM), without a hit: top-dose activity, negative = inhibition, hits mostly inhibitors | 360,000 tested, 0.18% active; note: % is set by controls: 0 for no effect and ±100 for the full control effect; nearly all actives have a fitted effect of over 45% in size
USP1 inh – USP1/UAF1 (human) deubiquitinase inhibition. Potency, µM (top dose mostly 57.1 µM), for inactives: at the highest dose activity change, negative = inhibition, actives largely listed as inhibitors. recombinant USP1/UAF1, Ub-Rhodamine cleavage fluorescence. O94782. 390,000 tested, 0.23% active; note: % is set by controls: 0 for no effect and ±100 for the full control effect; nearly all actives have a fitted effect of over 60% in size
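1 nM enzyme complex + cpd, 15 min RT; start with Ub-Rho 150nM final; kinetic fluorescence ex 480/em 540, 6 reads q60 s. Buffer 50mM HEPES pH 7.8, 0.5mM EDTA, 0.1 mg/ml BSA, 1mM TCEP, 0.01% Tween-20.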
EPAC2 agonist – activates human EPAC2 exchange factor; Potency, µM (top dose mostly 154 µM), inactives show at the top dose activation, usual class: activators; AID 720711; Q8WZA2; 360,000 tested, 0.079% active; EPAC2 activation, biochemical qHTS; response scale: 100% = 6.5 mM cAMP response; note: nearly all actives have a fitted effect of over 50% in size
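EPAC2 (100 nM) mixed with Rap1B loaded with BODIPY-GDP (250 nM) plus 50 uM unlabeled GDP; compounds pinned in, 5 min RT, then read every 5 min for 30 min (ex 480, em 540 nm). Normalized to cAMP control.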
Active calls of the source: *; i = inactive; ? = inconclusive; nt = no result shown. The list is not random: actives were taken first. Their share in the collection is about 0.49%. Calls come from the whole dose curve; as a rule, active = well fitted curve in the direction sought with a large enough effect; inconclusive = small, poorly fitted or top-dose-only effect, or another doubt; inactive = no such curve, though single readings can be large; an effect the other way counts as inactive or inconclusive. Potency is the fitted concentration of half-maximal effect.

SMILES	EPAC1 agonist	EPAC1 antag	EPAC2 antagonist	USP1 inh	EPAC2 agonist
Cc1cccc(C)c1-n1nnnc1C(c1ccnc2ccccc12)N(C)Cc1ccccc1 (stereo not drawn)	11%	6%	2%	nt	20%
Cc1ccc(NC(=O)CN2C(=O)CCc3cc(S(=O)(=O)N4CCOCC4)ccc32)cc1F	nt	nt	nt	-20%	nt
CCc1ccc(-n2cccc2/C=C2/C(=N)N3C(=NC2=O)SN=C3S(C)(=O)=O)cc1	-4%	79µM*	-27%	?	-15%
O=C(O)CN1C(=O)/C(=C\c2cc(Br)ccc2OCc2ccccc2Cl)SC1=S	5%	40µM*	-9%	?	10%
CCCCn1c(NS(=O)(=O)c2ccc(C)cc2)c(S(=O)(=O)c2ccccc2)c2nc3ccccc3nc21	2%	?	-1%	28µM*	-22%
CCOC(=O)Nc1ccc(NCc2ccc(F)cc2)nc1N	14%	?	?	22µM*	10%
COc1cccc(Cn2ccn(-c3ccc(F)cc3)c(=O)c2=O)c1	nt	nt	nt	2%	nt
Cc1ccc(/C=C/C(=O)Nc2ccc(Cl)cc2Cl)cc1	nt	nt	nt	-5%	nt
COC(=O)c1cc(C)nc2c1C(=O)C(=O)C=C2N1CCOCC1	-9%	3.5µM*	?	1.3µM*	?
Oc1c(Cl)cc(Cl)cc1CNc1nccs1	1%	5%	-8%	-21%	3%
COc1cccc(-c2ccc3ncnc(N(C)Cc4ccco4)c3c2)c1	5%	-12%	32µM*	nt	11%
COc1ccc(C(=O)/C=C/c2ccc(OC)c(COc3ccc(F)cc3)c2)cc1	14%	-12%	-2%	?	11%
O=C(N/N=C/c1ccc(O)c(Br)c1)c1cc2c(ccc3ccccc32)o1	5%	1%	-5%	-5%	6%
O=c1oc(-c2ccccc2)c(-c2ccccc2)c2ccccc12	4%	-19%	45µM*	-23%	4%
COC(=O)c1cn(C(=O)OC)c2ccccc12	-1%	-11%	7%	2%	4%
Cc1cccc(S(=O)(=O)N[C@@H]2CC[C@@H](CCNS(=O)(=O)c3ccccc3F)O[C@@H]2CO)c1	-15%	3%	-5%	nt	1%
COc1cccc(-n2c(-c3ccco3)nc3c(cnn3-c3ccc(C)cc3)c2=O)c1	nt	nt	nt	-16%	nt
CCN1CCN(Cc2c(O)ccc3c(=O)c(-c4ccccc4OC)coc23)CC1	6%	-4%	0%	-9%	6%
N#C/C(=C\c1ccc(O)c([N+](=O)[O-])c1)c1nc2ccccc2s1	-9%	?	?	?	-5%
Cc1nc(C)c(-c2csc(Nc3ccc(C(=O)O)c(O)c3)n2)s1	19%	?	10µM*	-5%	-1%
COc1ccc2c(/C=C/c3cc[n+](C)cc3)c[nH]c2c1	8%	7%	0%	?	3%
O=C1C(=O)c2c(ccc3ccccc23)-c2ccccc21	17%	-24%	-29%	4µM*	4%
O=C1NN(c2ccc(Cl)cc2)C(=O)/C1=C\c1ccc(-c2cccc(C(=O)O)c2)o1	2%	?	-3%	?	0%
NS(=O)(=O)c1ccc(NC2=CC(=O)C(=O)c3ccccc32)cc1	5%	?	?	8.9µM*	6%
CC(OC(=O)/C(C#N)=C/c1ccc(N(C)C)cc1)C(=O)N(C)c1ccccc1 (stereo not drawn)	56µM*	17%	56%	?	63µM*
COc1cc(CCNC2=CC(=O)c3ncccc3C2=O)ccc1O	-2%	-5%	-5%	18µM*	-4%
COc1ccccc1N(C(=O)CCl)c1cn(C(C)=O)c2ccccc12	4%	-2%	?	-6%	9%
Cn1c(O)c(/C=C2\C=Nc3ccccc32)sc1=Nc1ccc(C(=O)O)cc1	-12%	1%	-9%	?	2%
CCCCn1c(NC(=O)c2ccc(Br)o2)c(S(=O)(=O)c2ccccc2)c2nc3ccccc3nc21	8%	20%	-6%	28µM*	-6%
CCCCn1c(NC(C)=O)c(C#N)c2nc3ccccc3nc21	6%	1%	-4%	-22%	9%

Screens (PubChem)
